HSF1 activator: HSF-1 activators, primary screen, NIH3T3-HGL cells, MG132 stress, luminescence, single point; 1.7% of 300,000 active; activation, % at 9 µM; NIH3T3-HGL HSF-1 luciferase reporter, 8 h; 100% = twice DMSO control signal;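 active = mean replicate activation of at least 50% with a set share of replicates each reaching 50%; inconclusive = only one of those two conditions met; inactive = mean below 50% and too few replicates reaching it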
Wnt act: Wnt/beta-catenin pathway activators, primary screen, cell-based, plate reader, single point | activation, % at 9.35 µM | 1.2% of 300,000 active | Wnt/beta-catenin reporter cell assay, activator; in the data active = activation above about 30%, passing the limit was not always enough; inconclusive = no clear call, values can overlap the other calls
HSF1 inh: HSF1 inhibitors in luciferase reporter cells, primary screen, cell-based, NIH3T3, luminescence. AID 2098, 2009. NIH3T3-HGL HSE-luciferase, MG132-induced, luminescence 8 h; stronger effect = lower value. activity change, negative = inhibition, % at 7.5 µM (by protocol). 0.77% of 300,000 active;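 active = more than half of replicate wells show activity change below -50%, luminescence cut by over half; inconclusive = some wells, but at most half, below -50%; inactive = no replicate well below -50%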;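 also: luciferase reports HSF-1 transcriptional activity via heat shock element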
esBAF inh: Bmi1 luciferase reporter increase in mESCs, primary screen, esBAF inhibitor project, mouse ES cells, Bmi1 luciferase knock-in, single point | 24 h; 100% = twice the neutral-well signal | 2% of 350,000 active | AID 602393, 2012 | reporter increase, % at 12.5 µM; in the data active = activation above about 40%; inconclusive = no clear call, values can overlap the other calls;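 also: a rise in the Bmi1 reporter signal indicates esBAF inhibition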
MITF TRPM1 HTS: activators of MITF-driven TRPM1 promoter reporter, primary screen, cell-based, SK-MEL-5, luciferase, single point; 0.75% of 300,000 active; AID 588334, 2011; SK-MEL-5 TRPM1-promoter luciferase, 24 h; % of positive control, neutral wells = 0; activation, % at 12.5 µM;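 active = mean activation of at least 80% with every replicate also reaching 80%; inconclusive = mean reaches 80% but some replicate falls short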
Of the large screens only hits and unclear results are named; the others gave an inactive call. A selection: hits, their analogues and other compounds. The true share with any hit is near 3.9%.

O=C(C[C@H]1CC[C@H]2[C@@H](COC[C@H](O)CN2Cc2cccc(F)c2)O1)NCC1CCCCC1	none (no result: HSF1 activator, Wnt act, HSF1 inh, MITF TRPM1 HTS)
O=C(Nc1ccc(F)c(Cl)c1)c1ccccc1	Wnt act inconclusive, esBAF inh 70 (no result: HSF1 activator, HSF1 inh)
COc1ccc(OCc2cc(C(=O)N(C)C3CCOCC3)no2)c2ccccc12	none
Cc1ccc2cc(NC(=O)c3cccc(F)c3)ccc2n1	Wnt act 50 (no result: MITF TRPM1 HTS)
c1ccc(N=Nc2ccc(C3=NCCO3)cc2)cc1	Wnt act 44.4 (no result: HSF1 activator, HSF1 inh, MITF TRPM1 HTS)
O=C1C(C=Nc2ccccc2)=C(O)c2ccccc21	HSF1 activator 54, esBAF inh 56
CC(C(=O)N1CCCCC1)n1sc2ccccc2c1=O (centres undefined)	esBAF inh 50 (no result: Wnt act)
CN(Cc1ccco1)c1ncnc2ccc(-c3ccc4c(c3)OCO4)cc12	none (no result: HSF1 activator, HSF1 inh)
Cc1cc(/C=N/NC(N)=S)c(C)n1-c1ccc(Cl)c(Cl)c1	none (no result: esBAF inh)
Cc1ccc(O)c(N=CC2=C(O)c3ccccc3C2=O)c1	Wnt act 117, esBAF inh 78
COc1cccc(CNC(=O)c2cc3c(c(-c4cccc(-c5ccc(C#N)cc5)c4)n2)[C@H](CCO)N([S@@](=O)C(C)(C)C)C3)c1	none (no result: HSF1 activator, Wnt act, HSF1 inh, MITF TRPM1 HTS)
COCC(=O)N1CC[C@@H]2[C@H](CO)Nc3ccc(-c4ccc(C#N)cc4)cc3[C@@H]21	none (no result: HSF1 activator, Wnt act, HSF1 inh, MITF TRPM1 HTS)
Cc1ccc(C(=O)OCC(=O)NCC2COc3ccccc3O2)cc1 (centres undefined)	none (no result: HSF1 activator, HSF1 inh)
O=C(O)c1cccc(N/N=C/c2sc(N3CCOCC3)nc2-c2ccccc2)c1	esBAF inh 48.4 (no result: Wnt act)
CC(=O)N(C)C[C@@H]1Oc2ncc(C3=CCCC3)cc2C(=O)N([C@H](C)CO)C[C@H]1C	none (no result: HSF1 activator, Wnt act, HSF1 inh, MITF TRPM1 HTS)
CN(C(=O)c1cc2sccc2n1C)C1CCCCC1	MITF TRPM1 HTS inconclusive
O=c1c2ccccc2nc2n1-c1ccccc1CCC2	none (no result: HSF1 activator, HSF1 inh, MITF TRPM1 HTS)
Cc1ccc2c(c1)-c1nc3ccccc3cc1C2=NC1CCCCC1	Wnt act 47.0 (no result: HSF1 activator, HSF1 inh, esBAF inh)
Cc1cccc(OCC(=O)Nc2ccc3c(c2)nc(CN2CCCCC2)n3C)c1	none (no result: esBAF inh)
CCN1[C@@H]2Cn3c(ccc(-c4cccc(F)c4)c3=O)[C@H]1[C@@H](C(=O)NCCCN(C)C)[C@@H]2CO	none (no result: HSF1 activator, Wnt act, HSF1 inh, MITF TRPM1 HTS)
O=S(=O)(c1ccc2c(c1)OCCCO2)N1CCNCC1	none (no result: MITF TRPM1 HTS)
CN(C)C(=O)C[C@H]1C[C@H]2c3cc(NC(=O)NC4CCCC4)ccc3O[C@H]2[C@H](CO)O1	none (no result: HSF1 activator, Wnt act, HSF1 inh, MITF TRPM1 HTS)
C[C@H]1CCCCO[C@@H](CN(C)Cc2ccc(C(=O)O)cc2)[C@@H](C)CN([C@@H](C)CO)C(=O)c2cc(NC(=O)Nc3ccc4c(c3)OCO4)ccc2O1	none (no result: HSF1 activator, Wnt act, HSF1 inh, MITF TRPM1 HTS)
COc1cc(C(=O)Nc2ccncc2)cc(OC)c1OC	none
C[C@@H]1CCCCO[C@@H](CN(C)C(=O)c2ccncc2)[C@@H](C)CN([C@H](C)CO)C(=O)c2cc(NS(=O)(=O)c3ccccc3)ccc2O1	none (no result: HSF1 activator, Wnt act, HSF1 inh, MITF TRPM1 HTS)
Nc1nc(Nc2ccccc2)sc1C(=O)c1ccccc1	HSF1 activator 62, Wnt act 51 (no result: esBAF inh, MITF TRPM1 HTS)
CCOc1ccccc1-n1c(SCC(=O)Nc2ccccc2C(=O)O)nc2ccccc2c1=O	HSF1 inh -74
Cc1ccc(C(=O)c2cnc3cc4c(cc3c2S(=O)(=O)c2ccccc2)OCCO4)cc1	esBAF inh 118
CC(C)NC(=O)c1ccc2c3n(nc2c1)-c1ccc(Cl)cc1CO3	Wnt act 33.7, esBAF inh 74.8, MITF TRPM1 HTS 102.3
CCC(=O)Nc1ccc2c(c1)C(=O)N(C)C[C@H](OC)[C@@H](C)CN(CC1CC1)[C@@H](C)CO2	none (no result: HSF1 activator, Wnt act, HSF1 inh, MITF TRPM1 HTS)
CC(C)NC(=O)Nc1ccc2c(c1)C(=O)N([C@@H](C)CO)C[C@@H](C)[C@@H](CN(C)C(=O)Nc1ccc3c(c1)OCO3)OCCCC[C@@H](C)O2	none (no result: HSF1 activator, Wnt act, HSF1 inh, MITF TRPM1 HTS)
Cc1ccc(C(=O)N2CCCC(Nc3ccc(F)cc3)C2)cc1C (centres undefined)	HSF1 inh -71
Cc1cc(NC(=O)c2ccc3nc(C)sc3c2)no1	HSF1 inh -66.9 (no result: Wnt act)
CCCCN(CCCC)Cc1ccc(C(=O)NN)o1	Wnt act 54.8
COc1ccc(C(=O)COC(=O)CCN2C(=O)C3C4CC(C(Br)C4Br)C3C2=O)cc1 (centres undefined)	HSF1 inh -62
CCOC(=O)c1ccc(NC(=O)c2ccco2)cc1	esBAF inh 72
CC(C)NC(=O)Nc1ccc2c(c1)C(=O)N([C@@H](C)CO)C[C@@H](C)[C@@H](CN(C)S(=O)(=O)c1ccccc1)O2	none (no result: HSF1 activator, Wnt act, HSF1 inh, MITF TRPM1 HTS)
CCOc1ccc(NC(=O)COc2ccccc2)c([N+](=O)[O-])c1	esBAF inh 62, MITF TRPM1 HTS 130

Source: PubChem BioAssay (Broad Institute)
